# Reference: PubChem BioAssay
# Calls of active or inactive are those of the source. The rule behind the calls is not given here.
# Biological target: Pantothenate synthetase (Mycobacterium tuberculosis (strain ATCC 25618 / H37Rv)) (UniProt P9WIL5)
# Assay: Recombinant Mtb pantothenate synthetase (PanC) inhibitors, coupled enzyme, confirmatory (AID 375);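 note: 0% = full reaction with vehicle and 100% = no enzyme background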
# Conditions: coupled enzyme assay; at 10 µM, active compounds read high
# Sequence of Pantothenate synthetase (Mycobacterium tuberculosis (strain ATCC 25618 / H37Rv)) (P9WIL5 whole entry, looked up): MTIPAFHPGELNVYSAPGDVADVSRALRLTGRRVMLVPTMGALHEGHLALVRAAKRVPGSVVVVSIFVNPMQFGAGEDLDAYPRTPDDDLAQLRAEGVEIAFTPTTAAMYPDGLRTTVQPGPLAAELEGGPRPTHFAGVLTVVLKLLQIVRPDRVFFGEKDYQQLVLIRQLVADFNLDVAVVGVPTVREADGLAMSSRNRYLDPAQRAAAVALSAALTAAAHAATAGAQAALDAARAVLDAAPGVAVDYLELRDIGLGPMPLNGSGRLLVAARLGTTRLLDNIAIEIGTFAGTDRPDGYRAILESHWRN
row,Compound,inhibition
1,COc1ccc(S(=O)(=O)n2ccnc2)c2cccnc12,4% (inactive)
2,Cc1cccc(NC(=O)c2cc(NC(=O)c3ccco3)ccc2Cl)n1,0% (inactive)
3,COCCCNC(=O)C1CCN(C(=O)Nc2ccc(Cl)cc2)CC1,0% (inactive)
4,Cc1nc2c(=O)oc3ccccc3c2n1-c1ccccc1,0% (inactive)
5,COc1cccc(N2CCN(C(=O)C3C4C=CC5(CN(Cc6ccccc6Cl)C(=O)C35)O4)CC2)c1 (configuration not stated),0% (inactive)
6,C/C(Cl)=C/Cn1c(SCc2ccc(Cl)cc2)nc2c1c(=O)[nH]c(=O)n2C,0% (inactive)
7,CCOc1ccccc1N1CCN(C(=O)c2ccncc2)CC1,0% (inactive)
8,CC(C)C(NC(=O)c1ccco1)C(=O)NCC(c1ccco1)N1CCCCC1 (configuration not stated),3% (inactive)
9,COc1ccc(C2CC(c3cccc(C)c3)n3ncnc3N2)cc1 (configuration not stated),0% (inactive)
10,COc1ccc(OC)c(S(=O)(=O)Nc2ccccc2C(=O)O)c1,6% (inactive)
11,COc1ccccc1CNC(=O)CCNC(=O)Cn1ccc2ccccc2c1=O,6% (inactive)
12,O=C(CN1C(=O)c2ccccc2C1=O)Nc1ccccc1C(=O)N1CCCC1,1% (inactive)
13,CCn1cc(C(=O)NCC2CCCO2)c(=O)c2cc(S(=O)(=O)N(C)C3CCCCC3)ccc21 (configuration not stated),5% (inactive)
14,c1ccc(CNc2ncnc3ccccc23)cc1,12% (inactive)
15,Cc1ccc2c(c1)NC(=O)C(CC(=O)NCCN(CC(C)C)CC(C)C)O2 (configuration not stated),2% (inactive)
16,C[C@H](NC(=O)Nc1ccccc1F)C(=O)O,2% (inactive)
17,CCCCOC(=O)CSc1nc2c(cc1C#N)C(=O)CC(C)(C)C2,0% (inactive)
